Measured values: the supplement of paper PMC7366291
Where a name gives a salt, the structure may show the parent alone. ± gives the standard deviation or the standard deviation of the averaged measurements.

Assays:
Conditions in all cases: 25 µM; exposure: 24-48 hpf
[1] = test system: Danio rerio Tg(wt1b:EGFP) embryo, pronephros; assay: glomerular separation, fold change vs DMSO control; higher = glomeruli further apart (abnormal)
In short: (§1)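 Distances and angles describing the pronephros were computed by a Fiji macro from 16 reference points set manually on maximum projections of dorsal images. These images came from dechorionated Tg(wt1b:EGFP) zebrafish embryos held in agarose-filled 96-well plates after exposure to 25 μM compound in 0.5% DMSO, in HEPES-buffered E3 with 0.003% PTU, from 24 to 48 hpf at 28.5°C. Any value more than 2 SD from the feature mean was excluded. Features are stated as fold change relative to the mean of same-day DMSO-treated embryos.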

[2] = test system: Danio rerio Tg(wt1b:EGFP) embryo, pronephros; assay: glomerular width (mean of left and right), fold change vs DMSO control; higher = wider glomerulus
In short: as §1

[3] = test system: Danio rerio Tg(wt1b:EGFP) embryo, pronephros; assay: fraction of imaged embryos annotated as normal kidney; higher = less nephrotoxic; extreme values may be limits of the assay
In short: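 Dechorionated Tg(wt1b:EGFP) zebrafish embryos were incubated with 25 μM compound in 0.5% DMSO, 5 mM HEPES-buffered E3 and 0.003% PTU from 24 to 48 hpf at 28.5°C. Pronephroi were then imaged by widefield fluorescence, and the fraction of embryos per treatment assigned by hand to the normal-kidney category is given.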

[4] = test system: Danio rerio Tg(wt1b:EGFP) embryo, pronephros; assay: pronephric angle neck segment to proximal convoluted tubule (mean of left and right), fold change vs DMSO control; higher = larger pronephric angle
In short: as §1

Row | SMILES | glomerular separation [1] | glomerular width [2] | fraction of imaged embryos annotated as normal kidney [3] | pronephric angle neck segment [4]
1 | CC(C)NCC(O)COc1cccc2[nH]ccc12 (stereo not drawn) [Pindolol] | 0.674 ± 0.2 | 0.901 ± 0.021 | 0.909 | 0.984 ± 0.025
2 | Cc1ccc(C(=O)c2ccc(CC(=O)O)n2C)cc1 [Tolmetin sodium salt dihydrate] | 1.55 ± 0.69 | 1.006 ± 0.0038 | 0.333 | 1 ± 0.075
3 | CC1(C)S[C@@H]2[C@H](NC(=O)Cc3ccccc3)C(=O)N2[C@H]1C(=O)O [Benzathine benzylpenicillin] | 0.907 ± 0.35 | 1.06 ± 0.074 | 1 | 0.951 ± 0.019
4 | C#CCN(C)Cc1ccccc1 [Pargyline hydrochloride] | 1.04 ± 0.29 | 1.09 ± 0.052 | 0.833 | 0.95 ± 0.015
5 | CC1(C)S[C@@H]2[C@H](NC(=O)Cc3ccccc3)C(=O)N2[C@H]1C(=O)O [Benzylpenicillin sodium] | 0.915 ± 0.33 | 1.02 ± 0.014 | 0.833 | 1.017 ± 0.0055
6 | CC[C@H]1OC(=O)[C@H](C)[C@@H](O[C@H]2C[C@@](C)(OC)[C@@H](O)[C@H](C)O2)[C@H](C)[C@@H](O[C@@H]2O[C@H](C)C[C@H](N(C)C)[C@H]2O)[C@](C)(O)C[C@@H](C)C(=O)[C@H](C)[C@@H](O)[C@]1(C)O [Erythromycin] | 1.19 ± 0.74 | 1.042 ± 0.0044 | 0.818 | 0.9494 ± 0.0015
7 | N=C(N)N/N=C/c1c(Cl)cccc1Cl [Guanabenz acetate] | 1.12 ± 0.47 | 1.072 ± 0.01 | 1 | 0.9461 ± 0.00069
8 | CN(C)CCOC(=O)C(c1ccccc1)C1(O)CCCC1 (stereo not drawn) [Cyclopentolate hydrochloride] | 0.745 ± 0.24 | 0.9284 ± 0.0066 | 0.75 | 1.02 ± 0.035
9 | N=C(N)NCCN1CCCCCCC1 [Guanethidine sulfate] | 0.862 ± 0.46 | 1.04 ± 0.04 | 0.917 | 0.958 ± 0.035
10 | Nc1ccc(O)c(C(=O)O)c1 [Mesalamine] | 1.23 ± 0.36 | 0.956 ± 0.032 | 0.917 | 0.971 ± 0.018
11 | CN1CCN2c3ncccc3Cc3ccccc3C2C1 (stereo not drawn) [Mirtazapine] | 0.964 ± 0.35 | 0.98 ± 0.037 | 1 | 0.994 ± 0.056
12 | CCN1C(=O)NC(c2ccccc2)C1=O (stereo not drawn) [Ethotoin] | 0.796 ± 0.17 | 0.998 ± 0.037 | 0.917 | 0.942 ± 0.014
13 | CNC(=C[N+](=O)[O-])NCCSCc1ccc(CN(C)C)o1 [Ranitidine hydrochloride] | 0.923 ± 0.34 | 0.941 ± 0.074 | 0.667 | 1.1 ± 0.051
14 | CN(C)CCn1nnnc1SCC1=C(C(=O)O)N2C(=O)[C@@H](NC(=O)Cc3csc(N)n3)[C@H]2SC1 [Cefotiam hydrochloride] | 1.46 ± 0.87 | 0.929 ± 0.014 | 0.917 | 1.08 ± 0.14
15 | CN[C@@H]1[C@@H](O)[C@@H](O[C@@H]2[C@@H](O)[C@H](O[C@H]3OC(CN)=CC[C@H]3N)[C@@H](N)C[C@H]2N)OC[C@]1(C)O [Sisomicin sulfate] | 1.23 ± 0.84 | 1.02 ± 0.043 | 0.833 | 1.11 ± 0.029
16 | CC1(C)O[C@@H]2C[C@H]3[C@@H]4C[C@H](F)C5=CC(=O)C=C[C@]5(C)[C@H]4[C@@H](O)C[C@]3(C)[C@]2(C(=O)CO)O1 [Flunisolide] | 1.26 ± 0.42 | 1.21 ± 0.018 | 0.667 | 0.92856 ± 0.0002
17 | CCCCOc1ccc(CC(=O)NO)cc1 [Bufexamac] | 1.11 ± 0.37 | 1.015 ± 0.0014 | 0.75 | 0.9927 ± 0.0019
18 | CC[N+](CC)(CC(=O)Nc1c(C)cccc1C)Cc1ccccc1 [Denatonium benzoate] | 0.973 ± 0.36 | 0.844 ± 0.018 | 0.917 | 0.99113 ± 0.00026
19 | C[C@@H]1C[C@H]2[C@@H]3C[C@H](F)C4=CC(=O)C=C[C@]4(C)[C@@]3(Cl)[C@@H](O)C[C@]2(C)[C@H]1C(=O)COC(=O)C(C)(C)C [Clocortolone pivalate] | 1.59 ± 0.52 | 1.26 ± 0.019 | 0.167 | 1.077 ± 0.009
20 | Cc1nc2ccccn2c(=O)c1CCN1CCC(C(=O)c2ccc(F)cc2)CC1 [Pirenperone] | 0.831 ± 0.3 | 1.05 ± 0.037 | 1 | 0.924 ± 0.0096
21 | CCC[C@@H]1C[C@@H](C(=O)N[C@@H]([C@H]2O[C@H](SC)[C@H](O)[C@@H](O)[C@H]2O)[C@H](C)Cl)N(C)C1 [Clindamycin hydrochloride] | 0.862 ± 0.2 | 0.964 ± 0.053 | 0.917 | 0.995 ± 0.013
22 | O=C1CN2Cc3c(ccc(Cl)c3Cl)N=C2N1 [Anagrelide] | 1.1 ± 0.67 | 0.932 ± 0.098 | 0.917 | 0.988 ± 0.027
23 | CN1CCCN=C1/C=C/c1cccs1 [Pyrantel tartrate] | 0.9 ± 0.18 | 0.937 ± 0.024 | 0.917 | 1.074 ± 0.0072
24 | CCN(CC)CCOCCOC(=O)C1(c2ccccc2)CCCC1 [Carbetapentane citrate] | 0.953 ± 0.34 | 0.949 ± 0.062 | 0.75 | 1.06 ± 0.11
25 | CN1CCC(=C2c3ccccc3CC(=O)c3sccc32)CC1 [Ketotifen fumarate] | 0.991 ± 0.29 | 1.06 ± 0.027 | 0.833 | 0.948 ± 0.013
26 | Cn1nnc2c(C(N)=O)ncn2c1=O [Temozolomide] | 0.665 ± 0.25 | 1 ± 0.046 | 0.917 | 0.9479 ± 0.0066

Row | SMILES | glomerular separation [1] | glomerular width [2] | fraction of imaged embryos annotated as normal kidney [3] | pronephric angle neck segment [4]
27 | CC(=O)NS(=O)(=O)c1ccc(N)cc1 [Sulfacetamide sodic hydrate] | 0.937 ± 0.25 | 1.05 ± 0.057 | 1 | 0.9887 ± 0.0093
28 | C#C[C@]1(O)CC[C@H]2[C@@H]3CCC4=C(CCC(=O)C4)[C@H]3CC[C@@]21C [Norethynodrel] | 1.17 ± 0.41 | 0.9892 ± 0.0088 | 0.667 | 0.984 ± 0.06
29 | COc1cc2nc(N3CCN(C(=O)C4CCCO4)CC3)nc(N)c2cc1OC (stereo not drawn) [Terazosin hydrochloride] | 0.764 ± 0.26 | 1.04 ± 0.027 | 0.833 | 0.9878 ± 0.0069
30 | CCc1nn(CCCN2CCN(c3cccc(Cl)c3)CC2)c(=O)n1CCOc1ccccc1 [Nefazodone hydrochloride] | 0.987 ± 0.43 | 1.05 ± 0.061 | 0.727 | 0.989 ± 0.012
31 | CCOC(=O)Nc1ccc2c(c1)N(C(=O)CCN1CCOCC1)c1ccccc1S2 [Moricizine hydrochloride] | 0.635 ± 0.18 | 1.04 ± 0.013 | 0.833 | 0.993 ± 0.055
32 | NCc1ccc(S(N)(=O)=O)cc1 [Mafenide hydrochloride] | 0.887 ± 0.27 | 1.09 ± 0.019 | 0.833 | 0.9512 ± 0.0031
33 | OCCN1C[C@H](O)[C@@H](O)[C@H](O)[C@H]1CO [Miglitol] | 1.12 ± 0.48 | 0.995 ± 0.011 | 0.909 | 0.982 ± 0.0086
34 | CC(C)(S)C(N)C(=O)O (racemic) [D,L-Penicillamine] | 1.31 ± 0.71 | 1.03 ± 0.015 | 0.583 | 0.996 ± 0.025
35 | CN(c1nccc(=O)[nH]1)C1CCN(c2nc3ccccc3n2Cc2ccc(F)cc2)CC1 [Mizolastine] | 1.05 ± 0.25 | 1.1 ± 0.017 | 0.917 | 0.937 ± 0.015
36 | CN1CCC(=C2c3ccccc3C=Cc3ccccc32)CC1 [Cyproheptadine hydrochloride] | 1.28 ± 0.31 | 0.94 ± 0.06 | 0.667 | 1.2 ± 0.081
37 | CN(C)CCC(c1ccc(Br)cc1)c1ccccn1 (stereo not drawn) [Brompheniramine maleate] | 0.985 ± 0.22 | 1.04 ± 0.065 | 1 | 1.05 ± 0.056
38 | CC(=O)c1ccc2c(c1)N(CCCN1CCC(CCO)CC1)c1ccccc1S2 [Piperacetazine] | 0.868 ± 0.28 | 0.976 ± 0.023 | 0.833 | 1.01 ± 0.081
39 | CC(=O)O[C@]1(C(C)=O)CC[C@H]2[C@@H]3C=C(C)C4=CC(=O)CC[C@@H]4[C@H]3CC[C@@]21C [Nomegestrol acetate] | 1.02 ± 0.29 | 0.953 ± 0.054 | 0.909 | 1.131 ± 0.0084
40 | NC12CC3CC(CC(C3)C1)C2 [Adamantamine fumarate] | 0.809 ± 0.31 | 1.07 ± 0.033 | 0.917 | 1.03 ± 0.013
41 | CN1CC2c3ccccc3Oc3ccc(Cl)cc3C2C1 (stereo not drawn) [Asenapine maleate] | 0.806 ± 0.35 | 0.991 ± 0.088 | 0.583 | 0.7772 ± 0.0031
42 | Cc1c(N(C)CS(=O)(=O)O)c(=O)n(-c2ccccc2)n1C [Dipyrone] | 0.952 ± 0.36 | 0.936 ± 0.012 | 0.917 | 0.993 ± 0.021
43 | CCC(=O)[C@@]1(C)[C@H](C)C[C@H]2[C@@H]3CCC4=CC(=O)C=C[C@]4(C)[C@H]3[C@@H](O)C[C@@]21C [Rimexolone] | 1.28 ± 0.36 | 1.02 ± 0.017 | 0.333 | 0.965 ± 0.031
44 | CC(C)(C)NC[C@@H](O)COc1cccc2c1CCCC2=O [(+) -Levobunolol hydrochloride] | 0.984 ± 0.46 | 0.935 ± 0.054 | 0.75 | 1.03 ± 0.015
45 | C=CC1=C(C(=O)O)N2C(=O)[C@@H](NC(=O)/C(=N\O)c3csc(N)n3)[C@H]2SC1 [Cefdinir] | 0.772 ± 0.34 | 1.04 ± 0.029 | 1 | 1.003 ± 0.0083
46 | CC(C)Cc1ccc([C@H](C)C(=O)O)cc1 [S-(+)-ibuprofen] | 4.34 ± 2.3 | 0.59 ± 0.021 | 0 | 1.61 ± 0.035
47 | CCCCNC(=O)NS(=O)(=O)c1ccc(C)cc1 [Tolbutamide] | 1.01 ± 0.53 | 1.01 ± 0.014 | 0.833 | 1.04 ± 0.023
48 | C[C@]12CC[C@@H]3c4ccc(O)cc4C[C@@H](CCCCCCCCC[S+]([O-])CCCC(F)(F)C(F)(F)F)[C@H]3[C@@H]1CC[C@@H]2O (stereo partly drawn) [Fulvestrant] | 1.22 ± 0.45 | 0.963 ± 0.037 | 0.833 | 0.874 ± 0.065
49 | CC(=O)OCC(=O)[C@@]1(OC(C)=O)[C@@H](C)C[C@H]2[C@@H]3C[C@H](F)C4=CC(=O)C=C[C@]4(C)[C@@]3(F)[C@@H](O)C[C@@]21C [Diflorasone Diacetate] | 1.52 ± 0.52 | 1.32 ± 0.052 | 0.727 | 0.973 ± 0.059
50 | Nc1nc(N)c2nc(-c3ccccc3)c(N)nc2n1 [Triamterene] | 1.02 ± 0.42 | 0.902 ± 0.0063 | 0.75 | 0.935 ± 0.046
51 | C[C@](N)(Cc1ccc(O)c(O)c1)C(=O)O [Methyldopa (L,-)] | 1.03 ± 0.18 | 1.02 ± 0.081 | 0.909 | 1.001 ± 0.0027
52 | CCc1c(C)[nH]c2c1C(=O)C(CN1CCOCC1)CC2 (stereo not drawn) [Molindone hydrochloride] | 0.897 ± 0.23 | 1 ± 0.018 | 0.833 | 0.956 ± 0.0018
